Results on 61 compounds are retold here after PubChem BioAssay AID777 (Sanford-Burnham Center for Chemical Genomics, 2007).

Among all 96,000 compounds or so, about 19,000 (20%) were called active. Not all results are given here. Unmarked numbers belong to inactive results.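 Rule for the calls: active = blocking of liver enzyme CYP2C9 beyond about 50% at 5 µM (limit read from the data); inactive = the rest.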

The inhibition is the drop in the measured response relative to a control, in per cent.

The target in this test is Cytochrome P450 2C9 (Homo sapiens) (UniProt P11712). The experiment in a line: blockers of cytochrome P450 2C9 activity – biochemical, luminescence, ADME assay, primary screen (AID 777). The settings on record: CYP2C9 Supersomes, luciferin-H conversion, at 5 µM, hits give high values.
Cytochrome P450 2C9 (Homo sapiens), sequence (P11712 whole entry, looked up): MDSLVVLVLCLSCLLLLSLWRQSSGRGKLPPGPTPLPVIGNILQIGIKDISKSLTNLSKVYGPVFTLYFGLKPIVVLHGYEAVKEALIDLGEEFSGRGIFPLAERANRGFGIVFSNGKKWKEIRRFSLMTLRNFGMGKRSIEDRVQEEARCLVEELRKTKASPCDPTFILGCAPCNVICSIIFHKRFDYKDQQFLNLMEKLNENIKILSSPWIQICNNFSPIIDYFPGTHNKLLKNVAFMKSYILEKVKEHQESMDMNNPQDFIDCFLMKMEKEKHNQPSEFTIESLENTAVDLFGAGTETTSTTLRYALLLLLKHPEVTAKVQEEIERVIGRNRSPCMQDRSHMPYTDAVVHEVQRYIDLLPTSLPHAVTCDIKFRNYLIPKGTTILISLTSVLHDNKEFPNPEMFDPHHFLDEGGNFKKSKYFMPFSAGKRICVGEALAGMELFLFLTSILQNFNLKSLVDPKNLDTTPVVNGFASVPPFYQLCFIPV
For the compound `CCN(c1ccccc1)S(=O)(=O)c1ccc(C(=O)Nc2nccs2)cc1`, the inhibition was 23.3%.

On to `Cc1ccc(-c2nnc(-c3ccc(NC(=O)c4cccs4)cc3)o2)cc1`, for which the inhibition is 56.4% (active).

As to `Cc1cccc(NC(=O)C2CCCN2S(=O)(=O)c2ccc(F)cc2)c1C` (stereo unspecified), the inhibition was -147%.

`COCC(C)N=CC1=C(O)CC(C)(C)CC1=O` (stereo unspecified): the inhibition was -5.7%.

In the case of `Cc1ccc(S(=O)(=O)NCC(=O)N(CC(=O)NC2CCCCC2)Cc2ccco2)cc1`, the inhibition is 10.4%.

For `COC(=O)c1ccc(NC(=O)CSc2nnc(CNc3ccc(OC)cc3)n2C)cc1`, the inhibition is 34%.

For `O=c1c2ccccc2nc(N/N=C/c2ccccc2)n1O`, the inhibition is -1.4%.

Consider `COC(=O)N1CN(C(=O)OC)CN(C(=O)OC)C1`, for which the inhibition is -12.2%.

On to `CCc1nnc(NS(=O)(=O)c2ccc(NS(=O)(=O)c3ccccc3)cc2)s1`, for which the inhibition is 77.5% (active).

On to `O=S(=O)(NC1CCCCC1)c1ccc(F)c2ccccc12`, for which the inhibition was 53.4% (active).

Regarding `CN(Cc1ccccc1)c1nc2c(c(=O)[nH]c(=O)n2C)n1CCSc1nc2ccccc2[nH]1`, the inhibition is 67.2% (active).

Regarding `Cc1cc(C)n(-c2nc(SCC(=O)N3CCCC3)c3c4c(sc3n2)CCCC4)n1`, the inhibition was 78.8% (active).

For `COCCNC(=O)C(c1ccc(C)o1)N(Cc1ccccc1)C(=O)Cn1nnc2ccccc21` (stereo unspecified), the inhibition was 16.2%.

Consider `Cc1ccc(SCCC(=O)OCC(=O)Nc2ncc(Cl)cc2Cl)cc1`, for which the inhibition is 37.2%.

Turning to `COc1ccc(NC(=O)c2sccc2SCC#N)cc1`, the inhibition was 10.4%.

Turning to `Cc1ccc(C(=O)CSc2nnc(Cn3nnc4ccccc43)n2C)cc1`, the inhibition is 20.6%.

With `COc1ccc(Cl)cc1C(=O)NCc1cn(C)nc1C`, the inhibition is 1.3%.

`O=C(Nc1cccc2ncccc12)C(Cl)(Cl)Cl`: the inhibition is 49.6%.

Turning to `O=C1c2ccccc2C(=O)N1c1ccccc1S(=O)C(F)(F)F` (stereo unspecified), the inhibition is -4%.

In the case of `CC(=O)OCc1cc(=O)n(C)c(=O)n1C`, the inhibition was -5.9%.

`O=C(/C=C/Nc1ccccc1OC(F)(F)F)C(F)(F)F`: the inhibition is 5.5%.

In the case of `O=C1CCCC2=C1C(c1cccs1)n1nc(SCc3ccccc3)nc1N2` (stereo unspecified), the inhibition was -9.5%.

Regarding `Cc1cccc(N=C2NC(=O)CS2)c1C`, the inhibition was 21.1%.

As for `COc1ccc(N2CCN(C(=O)CSc3nc4cc(OC)c(OC)cc4cc3C#N)CC2)cc1`, the inhibition was 26.1%.

`O=C(Cn1cc(/C=N/NC(=O)c2cccc(C(F)(F)F)c2)c2ccccc21)Nc1ccc(F)cc1`: the inhibition is 23.8%.

On to `O=C(CSc1nc2cc3c(cc2c(=O)n1CCC1=CCCCC1)OCO3)NCc1ccco1`, for which the inhibition was 8.9%.

Turning to `CCOc1ccccc1NC(=O)C12CC3CC(C1)CC(c1ccc(C)cc1)(C3)C2`, the inhibition was -16%.

For `CCOC(=O)CSc1nnc(-c2cccc(Br)c2)o1`, the inhibition was -12.3%.

As for `CCc1ccc2oc(=O)cc(CN3CCCCC3C)c2c1` (stereo unspecified), the inhibition is 54.9% (active).

As for `Cc1cccc(N(CC(=O)Nc2ccc(-c3nc4ccc(C)cc4s3)cc2)S(C)(=O)=O)c1`, the inhibition was 6.7%.

For the compound `Cc1csc(NC(=O)C2CCCN2C(=O)OCC(C)C)n1` (stereo unspecified), the inhibition is 21.7%.

For `O=C(CN1C(=O)C2C3C=CC(C3)C2C1=O)NCCc1ccccc1Cl` (stereo unspecified), the inhibition was 17.1%.

As for `O=C(CCCN1C(=O)CSc2ncccc21)N1CCN(c2cccc(C(F)(F)F)c2)CC1`, the inhibition was 31.1%.

Take `CCOc1ccccc1NC(=O)CCN1CCN(S(=O)(=O)c2ccc(OC)cc2)CC1`: the inhibition was 41.4%.

Take `CCCCCCNC(=O)CSc1nccn1Cc1ccccc1`: the inhibition is 77.3% (active).

In the case of `COc1cccc(CN2C(=O)CCC2(C)C(=O)NC2CCCCCC2)c1` (stereo unspecified), the inhibition is -58.7%.

For `c1ccc(COc2ccccc2CNCc2cccnc2)cc1`, the inhibition is -14.1%.

Turning to `CCOc1ccccc1NC(=O)C1CCN(S(=O)(=O)c2c(C)nn(C)c2C)CC1`, the inhibition is -30.6%.

On to `Cc1noc(C)c1C(=O)N1CCOCC1`, for which the inhibition was -7.1%.

With `Cc1ccc(OCC(O)CN2CCN(CC(O)COc3ccc(C)cc3Cl)CC2)c(Cl)c1` (stereo unspecified), the inhibition was -10.1%.

Take `CCOC(=O)c1sc(=S)n(-c2cccc(OC)c2)c1N`: the inhibition was -20.4%.

For the compound `Clc1ccc(-c2nnc(-c3ccccc3)nc2N2CCSCC2)cc1`, the inhibition was 59.2% (active).

As for `CCC(=O)Oc1cccc(C(=O)Nc2ccc(-c3nnc(-c4ccco4)o3)cc2)c1`, the inhibition was 53.3% (active).

Consider `COc1ccc(C2=NOC3(CC(=O)N(c4ccc(Cl)cc4)C3=O)C2)c(OC)c1` (stereo unspecified), for which the inhibition was 23%.

For the compound `N#Cc1ccc(Oc2cc(C(F)(F)F)nc(-c3ccccn3)n2)cc1`, the inhibition is 42%.

For the compound `Cc1cc(C(=O)OCC(=O)NCc2ccco2)c(C)n1-c1ccccc1`, the inhibition is 42.1%.

Take `Cc1ccccc1CSc1nnc(-c2ccccn2)n1N`: the inhibition was -28.8%.

With `CC(c1ccccc1)n1c(NCCCn2ccnc2)nc2c1c(=O)[nH]c(=O)n2C` (stereo unspecified), the inhibition is 96.2% (active).

As for `CN1C2CCC1/C(=C\c1ccccc1Cl)C(=O)/C2=C\c1ccccc1Cl`, the inhibition is -79.2%.

On to `CCOc1ccc(Cn2c(SCCCCC#N)nc3c2c(=O)n(C)c(=O)n3C)cc1OCC`, for which the inhibition was 31.1%.

For the compound `O=C(O)C1CC(=O)N(Cc2cccnc2)C1` (stereo unspecified), the inhibition was -22%.

For the compound `O=C(NCc1ccccc1)C1C(=O)N(Cc2ccccc2)C(=O)C1C1(O)CCCC1` (stereo unspecified), the inhibition is 33.6%.

`O=P(O)(CP(=O)(c1ccccc1)c1ccccc1)c1ccccc1O`: the inhibition was -5.8%.

Consider `COc1ccc(-c2nn(-c3ccccc3)cc2C(=O)Nc2nc(CC(C)=O)ns2)cc1`, for which the inhibition was 10.8%.

Take `COCCOC(=O)C1=C(C)N=c2s/c(=C\c3cccs3)c(=O)n2C1c1cccs1` (stereo unspecified): the inhibition was 41.5%.

Consider `CCN1C(=O)/C(=C\N2CCN(c3cccc(Cl)c3)CC2)SC1=S`, for which the inhibition is 4.9%.

For the compound `C=CCOC(=O)C1=C(C)NC(SCC(=O)OCC)=C(C#N)C1c1ccc(C)cc1` (stereo unspecified), the inhibition was 64.3% (active).

As to `Fc1ccc(N2N=C(c3cccs3)CC2c2ccco2)c(F)c1` (stereo unspecified), the inhibition is 15.7%.

As to `COn1c(=O)c(=O)n(OC)c2ccccc21`, the inhibition is 3.2%.

Take `Cc1cc(NC(=O)CCC(=O)N(c2cccc(F)c2)C(C(=O)NC2CCCC2)c2ccncc2)no1` (stereo unspecified): the inhibition was 77.9% (active).

As to `CCN(CC)CCN1C(=O)C(=O)/C(=C(/O)c2cnn(-c3ccccc3)c2C)C1c1cccs1` (stereo unspecified), the inhibition is -11.5%.
